Data reported in ChEMBL document CHEMBL3988442, “University of Dundee, Small-Polar-MMV Screening Library” (2021).

These molecules were tested against AMP-activated protein kinase, AMPK (Homo sapiens) (UniProt P54646+O43741+P54619+Q9UGJ0+Q9Y478+Q13131+Q9UGI9) (assay: AMP-dependent Kinase enzyme assay. An in vitro enzyme assay that detects ADP turnover that is directly proportional to AMPK activity. This uses naive AMPK that is activated during the assay with MK-8722). Conditions: 30 µM.
Format: functional
Design: scale not given: direction of the effect not stated beside the values

Row | SMILES | Percent Effect [%]
1 | CC(C)c1cc(C(=O)N[C@@H]2CC[C@@H](Oc3ccccc3)[C@@H]2O)on1 | 16.6
2 | CN(Cc1n[nH]c2c1CCCCC2)C(=O)c1cc(-c2cccn2C)n[nH]1 | 12.8
3 | Cc1c(NC(=O)NC(C)CCO)cccc1OC1CCCC1 (centres undefined) | -7.69
4 | COCC[C@]1(O)CCN(Cc2ccccn2)C[C@H]1C | 5.38
5 | COc1ccc(C(C)NCCc2ccc(NC(C)=O)cc2)c(OC)c1 (centres undefined) | 8.45
6 | COc1ccc(CCCN(C)C(=O)c2cc(C(C)=O)c[nH]2)cc1OC | -2.16
7 | CN1C(=O)[C@H]2CC[C@@H]1CN(C(=O)Nc1ccccc1C(F)(F)F)C2 | -0.892
8 | Cc1ccc2nc(C(=O)N3CC(n4nc(C)cc4C)C3)cn2c1 | -4.01
9 | COc1ccc(-c2cc3nc(CCNC(=O)CN(C)C)nn3cn2)cc1 | 15
10 | Cc1noc(C)c1CC(=O)N1CCCC(Cn2ccnc2C)C1 (centres undefined) | -4.07
11 | Cc1cc(=O)n2nc(Oc3ccc(F)c(F)c3)sc2n1 | -9.97
12 | CN1CC2(CCN(C(=O)c3ccc(=O)n(C)c3)CC2)CC1=O | -1.98
13 | CCC(=O)N(c1ccc(C(=O)OC)cc1C)C(C)C | -4.13
14 | O=C(NCc1nc[nH]n1)c1cc(COc2cccc(C(F)(F)F)c2)[nH]n1 | -6.06
15 | O=C(Nc1ccc(Br)cc1F)c1ccc(N2CCOCC2)nn1 | -1.73
16 | COc1ccc(CCCN(C)C(=O)c2cc(Cl)c[nH]2)cc1OC | 7.77
17 | Cc1sc2ncnc(N3CCCC3Cn3cccn3)c2c1C (centres undefined) | 3.42
18 | CCc1ccc2nc(C)cc(C(=O)NC[C@@H]3CCNC[C@H]3O)c2c1 | -4.5
19 | COc1cccc2c1OCC(C(=O)NCc1ncc3c(n1)CCC3)C2 (centres undefined) | 6.59
